Data reported in PubChem BioAssay (Tox21).
Results filed as inconclusive are left out. Where a call stands in place of a potency, no number is given. Activity calls are given as the source filed them. The call rests on the fitted dose curve.

What follows are compounds tested against 5-hydroxytryptamine receptor 2A (Homo sapiens) (UniProt P28223) (assay: 5-hydroxytryptamine receptor 2A (HTR2A) small molecule agonists, cell-based qHTS assay (AID 1963587; further: nearly all actives have a fitted effect of over 30% in size)). Details: HTR2A-CHO cells, calcium flux fluorescence, agonist mode; series mostly up to 76.8 µM.
Text: National Center for Advancing Translational Sciences [NCATS]
Division of Preclinical Innovation [DPI]
U.S. Environmental Protection Agency [EPA]
National Institutes of Environmental Health Sciences [NIEHS]
National Toxicology Program [NTP]
U.S. Food and Drug Administration [FDA]
The HTR2A receptor is a subtype of the 5-HT2 receptor that belongs to the serotonin receptor family and is a G protein-coupled receptor (GPCR). The HTR2A-CHO cell line stably expressing human 5-hydroxytryptamine receptor 2A (HTR2A) can be used for screening agonists of interactions between 5-HT2 and its ligands. The HTR2A-CHO calcium flux assay is a homogeneous fluorescence-based assay for detecting the intracellular calcium level using FDSS kinetic plate reader system.
HTR2A-CHO cells were dispensed at 2000 cells/3uL/well in 1536-well black-clear bottom plates using a Multidrop Dispenser. After the assay plates were incubated at a 37 C/5% CO2 incubator for 18 h, 3 uL of Dye Loading Buffer was transferred to the assay plate by a Flying Reagent Dispenser. The assay plates were incubated at 37 C for 1h. For agonist mode, 23 nL of compounds dissolved in DMSO, positive controls or DMSO only was transferred to the assay plate by a pin tool. The fluorescence intensity in the plates was measured using FDSS 7000EX kinetic plate reader for 2 min at 1 sec intervals.
Potency means the concentration at half of the fitted maximal effect.

Sequence of 5-hydroxytryptamine receptor 2A (Homo sapiens) (P28223 whole entry, looked up): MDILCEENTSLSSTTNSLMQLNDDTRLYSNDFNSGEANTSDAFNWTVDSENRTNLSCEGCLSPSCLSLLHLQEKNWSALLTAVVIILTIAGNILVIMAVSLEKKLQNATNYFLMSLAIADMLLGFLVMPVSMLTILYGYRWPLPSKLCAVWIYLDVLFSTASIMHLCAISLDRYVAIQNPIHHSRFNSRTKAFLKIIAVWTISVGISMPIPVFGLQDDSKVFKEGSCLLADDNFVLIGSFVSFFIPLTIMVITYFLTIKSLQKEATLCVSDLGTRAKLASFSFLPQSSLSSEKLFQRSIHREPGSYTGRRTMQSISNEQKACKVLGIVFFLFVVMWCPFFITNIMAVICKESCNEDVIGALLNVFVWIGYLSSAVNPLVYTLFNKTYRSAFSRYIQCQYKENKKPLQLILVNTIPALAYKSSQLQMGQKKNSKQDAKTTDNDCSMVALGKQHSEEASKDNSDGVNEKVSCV

| Compound | Potency |
| --- | --- |
| O=C1CN2CCOC2(c2ccccc2Cl)c2cc(Cl)ccc2N1 (stereo not given) | inactive |
| CCC(C)(C)O | inactive |
| O=C(OC1CCCCC1)c1ccccc1C(=O)OC1CCCCC1 | inactive |
| COc1cnc(OC)n2nc(NS(=O)(=O)c3c(OCC(F)F)cccc3C(F)(F)F)nc12 | inactive |
| CCOP(=S)(OCC)OC(Cl)C(Cl)(Cl)Cl (stereo not given) | inactive |
| CCCCOC(=O)c1ccccc1N | inactive |
| CN/C(=N\[N+](=O)[O-])NCC1CCOC1 (stereo not given) | inactive |
| CCOP(=S)(OCC)SC(CCl)N1C(=O)c2ccccc2C1=O (stereo not given) | inactive |
| C=CCOC(C)=O | inactive |
| CC(C)NCC(O)c1ccc(N)c(C#N)c1 (stereo not given) | 7.56 µM (active) |
| CC(C)N(C(=O)COc1nnc(C(F)(F)F)s1)c1ccc(F)cc1 | inactive |
| Clc1cc(C(Cl)(Cl)Cl)cnc1Cl | inactive |
| COc1ccc(-c2ccccc2)cc1NNC(=O)OC(C)C | inactive |
| C=CC(=C)C | inactive |
| Nc1nc(N)nc(N)n1 | inactive |
| Cc1c([N+](=O)[O-])c(C)c([N+](=O)[O-])c(C(C)(C)C)c1[N+](=O)[O-] | inactive |
| CC(=O)Nc1cc([As](=O)(O)O)ccc1O | inactive |
| CCCCCC[N+](=O)[O-] | inactive |
| C[C@@H]1CC2=CC(=O)CC[C@@H]2[C@H]2CC[C@@]3(C)[C@@H](CC[C@]3(C)O)[C@@H]21 | inactive |
| CCC(C)Nc1c([N+](=O)[O-])cc(C(C)(C)C)cc1[N+](=O)[O-] (stereo not given) | inactive |

| Compound | Potency |
| --- | --- |
| O=[N+]([O-])c1ccc(CCl)cc1 | inactive |
| N#C/C=C/c1ccccc1 | inactive |
| O=c1[nH]oc2c1CCNC2 | inactive |
| Cc1cnc2c(C(=O)O)c(Cl)ccc2c1 | inactive |
| O=C(NC(=O)c1c(F)cccc1F)Nc1cc(Cl)c(F)c(Cl)c1F | inactive |
| Nc1cc(Cl)ccc1Cl | inactive |
| O=C(O)C(F)(F)C(F)(F)C(F)(F)C(F)(F)C(F)(F)C(F)(F)C(F)(F)C(F)(F)C(F)(F)F | inactive |
| O=C(CCCCl)c1ccc(F)cc1 | inactive |
| CC(C)N(Cc1ccccc1)C(=O)C(C)(C)C | inactive |
| CC1(C)CCC(Cc2ccc(Cl)cc2)C1(O)Cn1cncn1 (stereo not given) | 49 µM (active) |
| N#CC(O)c1ccccc1 (stereo not given) | inactive |
| CC(CC(C(N)=O)(c1ccccc1)c1ccccc1)N(C)C (stereo not given) | inactive |
| Cn1c(CCCC(=O)O)nc2cc(N(CCCl)CCCl)ccc21 | inactive |
| CNP(=O)(OC)Oc1ccc(C(C)(C)C)cc1Cl (stereo not given) | inactive |
| Cn1[nH]nnc1=S | inactive |
| CC1CCC(C(C)C)C(OC(=O)c2ccccc2N)C1 (stereo not given) | inactive |
| Cc1nnc2n1-c1sc(CCC(=O)N3CCOCC3)cc1C(c1ccccc1Cl)=NC2 | inactive |
| CC(C)(C)OO | inactive |
| OC(c1ccc(F)cc1)(c1cncnc1)c1ccccc1Cl (stereo not given) | inactive |
| CC(C)(C)NC[C@H](O)c1ccc(O)cc1Cl | inactive |
